# Values joined by “and” are separate entries in the source; they are usually repeats but may differ in a detail not shown here. Equal values may be shown once. Read-outs that look alike come from different tables or passages of the source.
# Assays:
# Settings in all cases: n = 1
# [1] = system: T1, NDR1
# T1 construct: gene STK38
# [2] = system: NDR2
# [3] = system: NEK10
# [4] = system: NEK11
# [5] = system: NEK1
# [6] = system: NEK2
# [7] = system: NEK3
# [8] = system: NEK4
# [9] = system: NEK5
# [10] = system: NEK6
# [11] = concentration: 1 μM, replicates: in singlicate
# [12] = concentration: 1 μM,replicates: in singlicate, 1 µM
# 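Further: KINOMEscan kinase panel screen.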
smiles,measurement,setting,value
Cc1c(Cn2ccn3c(=O)cc(N4CCOCC4)nc23)cccc1C(F)(F)F [GSK2289044],%Inh,[1]; [11],31%
same,%Inh,[2]; [11],0%
same,%Inh,[3]; [11],0%
same,%Inh,[4]; [11],0%
same,%Inh,[5]; [11],0%
same,%Inh,[6]; [11],8%
same,%Inh,[7]; [11],0%
same,%Inh,[8]; [11],0%
same,%Inh,[9]; [11],2%
same,%Inh,[10]; [11],0%
CC(C)(C)c1ccc(C(=O)Nc2cn3cc(-c4cccnc4)ccc3n2)cc1,%Inh,[1]; [11],49%
same,%Inh,[2]; [11],0%
same,%Inh,[3]; [11],2%
same,%Inh,[4]; [11],0%
same,%Inh,[5]; [11],13%
same,%Inh,[6]; [11],8%
same,%Inh,[7]; [11],54%
same,%Inh,[8]; [11],0%
same,%Inh,[9]; [11],31%
same,%Inh,[10]; [11],13%
Cl.Oc1ccc(-c2nc(-c3ccccc3)[nH]c2-c2ccncc2)cc1 [SB-428218],%Inh,[1]; [11],12%
same,%Inh,[2]; [11],5%
same,%Inh,[3]; [11],9%
same,%Inh,[4]; [11],24%
same,%Inh,[5]; [11],0%
same,%Inh,[6]; [11],3%
same,%Inh,[7]; [11],15%
same,%Inh,[8]; [11],29%
same,%Inh,[9]; [11],6%
same,%Inh,[10]; [11],0%
Cc1cc(N2Cc3ccccc3C2)nc(Nc2ccc(S(=O)(=O)N3CCOCC3)cc2)n1.Cl [GSK1669917],%Inh,[1]; [11],20%
same,%Inh,[2]; [11],0%
same,%Inh,[3]; [11],0%
same,%Inh,[4]; [11],0%
same,%Inh,[5]; [11],0%
same,%Inh,[6]; [11],0%
same,%Inh,[7]; [11],0%
same,%Inh,[8]; [11],9%
same,%Inh,[9]; [11],23%
same,%Inh,[10]; [11],0%
C[C@@H]1CCCCN1c1cc(-c2ccc3c(N)n[nH]c3c2)nc(N)n1 [GSK2258759],%Inh,[1]; [11],24%
same,%Inh,[2]; [11],12%
same,%Inh,[3]; [11],0%
same,%Inh,[4]; [11],0%
same,%Inh,[5]; [11],0%
same,%Inh,[6]; [11],3%
same,%Inh,[7]; [11],10%
same,%Inh,[8]; [11],0%
same,%Inh,[9]; [11],8%
same,%Inh,[10]; [11],0%
COc1cc(Nc2nccc(N3CCC(NC(=O)Nc4cc(C)ccc4C)C3)n2)cc(OC)c1OC (centres unmarked) [GSK1379762],%Inh,[1]; [11],0%
same,%Inh,[2]; [11],0%
same,%Inh,[3]; [11],20%
same,%Inh,[4]; [11],0%
same,%Inh,[5]; [11],22%
same,%Inh,[6]; [11],25%
same,%Inh,[7]; [11],9%
same,%Inh,[8]; [11],4%
same,%Inh,[9]; [11],91.6%
same,%Inh,[10]; [11],1%
Cc1ccc(NC(=O)Nc2cccc(C(F)(F)F)c2)cc1 [GSK955403],%Inh,[1]; 1 µM,15%
same,%Inh,[2]; 1 µM,17%
same,%Inh,[3]; 1 µM,24%
same,%Inh,[4]; 1 µM,0%
same,%Inh,[5]; 1 µM,7%
same,%Inh,[6]; 1 µM,3%
same,%Inh,[7]; 1 µM,5%
same,%Inh,[8]; 1 µM,0%
same,%Inh,[9]; 1 µM,0%
same,%Inh,[10]; 1 µM,0%
Cc1cccc(-c2nc(C)cc(Nc3ccncc3)n2)n1 [GSK257997],%Inh,[1]; [11],7%
same,%Inh,[2]; [11],0%
same,%Inh,[3]; [11],27%
same,%Inh,[4]; [11],0%
same,%Inh,[5]; [11],0%
same,%Inh,[6]; [11],0%
same,%Inh,[7]; [11],0%
same,%Inh,[8]; [11],0%
same,%Inh,[9]; [11],20%
same,%Inh,[10]; [11],0%
CS(=O)(=O)c1ccc(-c2nc3n(c2-c2ccncc2)CCC3)cc1 [SKF-105942],%Inh,[1]; [11],19%
same,%Inh,[2]; [11],0%
same,%Inh,[3]; [11],17%
same,%Inh,[4]; [11],0%
same,%Inh,[5]; [11],0%
same,%Inh,[6]; [11],15%
same,%Inh,[7]; [11],58%
same,%Inh,[8]; [11],22%
same,%Inh,[9]; [11],1%
same,%Inh,[10]; [11],0%
Cc1csc(-c2nc(Nc3ccncc3)c3ccccc3n2)n1 [GW869640],%Inh,[1]; [11],27%
same,%Inh,[2]; [11],25%
same,%Inh,[3]; [11],17%
same,%Inh,[4]; [11],9%
same,%Inh,[5]; [11],0%
same,%Inh,[6]; [11],0%
same,%Inh,[7]; [11],19%
same,%Inh,[8]; [11],28%
same,%Inh,[9]; [11],0%
same,%Inh,[10]; [11],4%
CN1C(=O)C(Nc2ccc(Cl)c(C(=O)O)c2)=C(c2ccc(Cl)cc2)C1=O [SB-404290],%Inh,[1]; [11],0%
same,%Inh,[2]; [11],1%
same,%Inh,[3]; [11],0%
same,%Inh,[4]; [11],30%
same,%Inh,[5]; [11],0%
same,%Inh,[6]; [11],5%
same,%Inh,[7]; [11],0%
same,%Inh,[8]; [11],21%
same,%Inh,[9]; [11],0%
same,%Inh,[10]; [11],0%
Cl.NC(=O)c1cccc(Nc2nccc(Nc3ccc(Oc4cccc(Cl)c4)c(Cl)c3)n2)c1 [GW659008],%Inh,[1]; [11],0%
same,%Inh,[2]; [11],0%
same,%Inh,[3]; [11],0%
same,%Inh,[4]; [11],0%
same,%Inh,[5]; [11],0%
same,%Inh,[6]; [11],0%
same,%Inh,[7]; [11],0%
same,%Inh,[8]; [11],1%
same,%Inh,[9]; [11],32%
same,%Inh,[10]; [11],0%
Nc1ncnc2[nH]c(-c3ccccc3)nc12 [AH5015],%Inh,[1]; [11],0%
same,%Inh,[2]; [11],0%
same,%Inh,[3]; [11],49%
same,%Inh,[4]; [11],71%
same,%Inh,[5]; [11],4%
same,%Inh,[6]; [11],18%
same,%Inh,[7]; [11],53%
same,%Inh,[8]; [11],26%
same,%Inh,[9]; [11],32%
same,%Inh,[10]; [11],0%
CCn1c(-c2cccnc2O)nc2cnccc21 [SB-736715],%Inh,[1]; [11],0%
same,%Inh,[2]; [11],0%
same,%Inh,[3]; [11],0%
same,%Inh,[4]; [11],0%
same,%Inh,[5]; [11],0%
same,%Inh,[6]; [11],0%
same,%Inh,[7]; [11],21%
same,%Inh,[8]; [11],0%
same,%Inh,[9]; [11],0%
same,%Inh,[10]; [11],0%
COc1ccc(C2=C(Nc3cccc(C(=O)O)c3)C(=O)NC2=O)cc1 [SB-390765],%Inh,[1]; [11],2%
same,%Inh,[2]; [11],13%
same,%Inh,[3]; [11],2%
same,%Inh,[4]; [11],30%
same,%Inh,[5]; [11],0%
same,%Inh,[6]; [11],10%
same,%Inh,[7]; [11],31%
same,%Inh,[8]; [11],23%
same,%Inh,[9]; [11],0%
same,%Inh,[10]; [11],13%
Cc1cc(NCC(c2ccccc2)c2ccccc2)nc(NCc2ccc(C(F)(F)F)cc2)n1 [GW497681],%Inh,[1]; [11],10%
same,%Inh,[2]; [11],16%
same,%Inh,[3]; [11],0%
same,%Inh,[4]; [11],0%
same,%Inh,[5]; [11],0%
same,%Inh,[6]; [11],0%
same,%Inh,[7]; [11],0%
same,%Inh,[8]; [11],0%
same,%Inh,[9]; [11],0%
same,%Inh,[10]; [11],0%
Cc1ccc(C(=O)Nc2ccc(Nc3ccnc4cc(-c5ccccn5)ccc34)cc2O)cc1.Cl [GW440146],%Inh,[1]; [11],6%
same,%Inh,[2]; [11],0%
same,%Inh,[3]; [11],0%
same,%Inh,[4]; [11],2%
same,%Inh,[5]; [11],0%
same,%Inh,[6]; [11],0%
same,%Inh,[7]; [11],0%
same,%Inh,[8]; [11],14%
same,%Inh,[9]; [11],0%
same,%Inh,[10]; [11],0%
CSc1nn2c(=O)cc(N3CCOCC3)nc2n1Cc1cccc(C(F)(F)F)c1C [GSK2363608],%Inh,[1]; [12],17% and 8%
same,%Inh,[3]; [12],8% and 28%
same,%Inh,[6]; [12],100% and 1%
same,%Inh,[7]; [12],14% and 3%
same,%Inh,[8]; [12],0% and 16%
same,%Inh,[9]; [12],23% and 0%

# — paper PMC5540273 (PLoS ONE, 2017)
